From the supplement of paper PMC10498489
Among all 2,300 compounds or so, about 330 (14%) showed activity. A selection follows. A number with no mark means an inactive call.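 Rule for the calls: active = median modified Z-score above 1.96; inactive = 1.96 or below.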

These compounds were tested on HepG2 Srxn1-GFP reporter cells (+30 nM CDDO-Me) (assay: Srxn1-GFP intensity median modified Z-score relative to plate median; higher = stronger NRF2 / oxidative stress reporter activation, active = hit call of the paper). Conditions: 10 µM; exposure time: 24h.
Procedure, shortened: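 Compound at 10 μM was applied with an NRF2 activator at 30 nM to HepG2 Srxn1-GFP BAC reporter cells for 24 h, in DMSO at no more than 0.1%, using three replicate 96-well plates seeded at 20,000 cells per well. Fixed, Hoechst-stained cells were imaged confocally and cytoplasmic GFP was scored for each cell, with images under 100 cells left out. The figure reported is the replicate median of the per-plate modified Z-score of GFP intensity. Scaling relied on 1.4826 × median absolute deviation.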

SMILES | Srxn1-GFP intensity median modified Z-score
O=c1c(O)c(-c2ccc(O)c(O)c2)oc2c(O)c(O)cc(O)c12 [euspeclibcmpd1684] | -0.455
C[C@]12CCC3C(CC[C@H]4C[C@@H](O)CC[C@]34C)C1CCC2=O (stereo not given in full) [euspeclibcmpd2371] | -0.083
N[C@H](CO)Cc1ccccc1 [euspeclibcmpd1743] | -0.578
CC(=O)Nc1cc([As](=O)(O)O)ccc1O [euspeclibcmpd2446] | 0.0429
O=[N+]([O-])c1cc([As](=O)(O)O)ccc1O [euspeclibcmpd2449] | 14.6 (active)
O=[N+]([O-])c1ccc([As](=O)(O)O)cc1 [euspeclibcmpd2468] | 0.0717
c1cncc(C2=NCCC2)c1 [euspeclibcmpd2209] | 0
COc1ccc(/C=C/c2cc(O)cc(O)c2)cc1 [euspeclibcmpd1373] | 0.31
COc1cc2c(cc1OC)[C@@]13CCN4CC5=CCOC6CC(=O)N2C1[C@H]6[C@H]5C[C@H]43 (stereo not given in full) [euspeclibcmpd1053] | 1.74
C=CCN1CCC23c4c5ccc(O)c4OC2C(=O)CC[C@@]3(O)[C@H]1C5 (stereo not given in full) [euspeclibcmpd455] | -0.148
C[C@@H]([C@H](O)c1ccccc1)N(C)C [euspeclibcmpd1255] | 0.2
CC(Cc1ccc(O)cc1)NCC(O)c1cc(O)cc(O)c1 (stereo not given) [euspeclibcmpd366] | 0.124
CC(CCc1ccccc1)NC(C)C(O)c1ccc(O)cc1 (stereo not given) [euspeclibcmpd217] | 6.08 (active)
CC1(C)C(C=C(Cl)Cl)C1C(=O)OC(C#N)c1cccc(Oc2ccccc2)c1 (stereo not given) [euspeclibcmpd1141] | -0.358
O=C(COc1ccc(Br)cc1Cl)N1CCN(Cc2ccc3c(c2)OCO3)CC1 | 0.363
O=C(COc1ccc2ccccc2c1)N1CCN(Cc2ccc3c(c2)OCO3)CC1 | 4.61 (active)
C=CCc1ccc2c(c1)OCO2 [euspeclibcmpd1477] | -0.318
CCOP(=S)(OCC)Oc1nc(Cl)c(Cl)cc1Cl [euspeclibcmpd1024] | 0.883
COc1cccc2c1cc([N+](=O)[O-])c1c(C(=O)O)cc3c(c12)OCO3 [euspeclibcmpd2326] | 0.769
COC(C)CC(=O)Nc1ccc([N+](=O)[O-])c(C(F)(F)F)c1 (stereo not given) | 1.79
N=c1ccc(C(N)=O)c[nH]1 [euspeclibcmpd1777] | 0.117
CN1C2CC[C@@H]1C[C@@H](OC(=O)C(CO)c1ccccc1)C2 (stereo not given in full) [euspeclibcmpd2101] | 0.179
Cc1cc2c(C(C)C)c(O)c(O)c(C=O)c2c(O)c1-c1c(C)cc2c(C(C)C)c(O)c(O)c(C=O)c2c1O [euspeclibcmpd1471] | 3.88 (active)
Cc1cc2c(C(C)C)c(O)c(O)c(C=O)c2c(O)c1-c1c(C)cc2c(C(C)C)c(O)c(O)c(C=O)c2c1O [euspeclibcmpd2093] | 3.73 (active)

SMILES | Srxn1-GFP intensity median modified Z-score
CN1C2CCC1CC(OC(=O)C(CO)c1ccccc1)C2 (stereo not given) [euspeclibcmpd2059] | -0.875
CC[C@@]1(O)C(=O)OCc2c1cc1n(c2=O)Cc2cc3ccccc3nc2-1 [euspeclibcmpd1447] | -0.602
COP(=O)(OC)C(O)C(Cl)(Cl)Cl (stereo not given) [euspeclibcmpd866] | 3.07 (active)
CCC(COC(=O)c1cc(OC)c(OC)c(OC)c1)(c1ccccc1)N(C)C (stereo not given) [euspeclibcmpd1183] | -0.264
Oc1ccc2c3c1OC1[C@@H](O)CC[C@@]4(O)[C@@H](C2)N(CC2CCC2)CC[C@]314 (stereo not given in full) [euspeclibcmpd978] | 0.208
COC(=O)C(c1ccccc1)C1CCCCN1 (stereo not given) [euspeclibcmpd885] | -0.181
CN(C)C(=O)Oc1cccc([N+](C)(C)C)c1 [euspeclibcmpd207] | 0.0711
CC(C)c1cc2c(c(O)c1O)[C@@]1(C(=O)O)CCCC(C)(C)C1CC2 (stereo not given in full) [euspeclibcmpd2302] | 5.33 (active)
c1ccc2c(c1)Nc1ccccc1S2 [euspeclibcmpd928] | 0.0728
NCCc1c[nH]c2ccccc12 [euspeclibcmpd1506] | -0.231
S=C=NCc1ccccc1 [euspeclibcmpd1105] | 100 (active)
NNCc1ccccc1 [euspeclibcmpd1327] | 0.32
CC(=O)c1c(O)cc(C)oc1=O [euspeclibcmpd1006] | 15.5 (active)
CN(C)C1C(=O)C(C(N)=O)C(=O)[C@@]2(O)C(=O)C3C(=O)c4c(O)ccc(Cl)c4[C@@](C)(O)[C@H]3C[C@@H]12 (stereo not given in full) [euspeclibcmpd61] | 0.0407
NCC(CC(=O)O)c1ccc(Cl)cc1 (stereo not given) [euspeclibcmpd593] | -0.2
CN(C)C1C(=O)C(C(N)=O)C(=O)[C@@]2(O)C(=O)C3C(=O)c4c(O)cccc4[C@@](C)(O)[C@H]3C[C@@H]12 (stereo not given in full) [euspeclibcmpd288] | 0.167
CC(C)(O)[C@@H]1[C@H]2OC(=O)[C@@H]1[C@]1(O)C[C@H]3O[C@]34C(=O)O[C@H]2[C@]14C [euspeclibcmpd1439] | -0.455
C=C(C)[C@@H]1[C@H]2OC(=O)[C@@H]1[C@]1(O)C[C@H]3O[C@]34C(=O)O[C@H]2[C@]14C [euspeclibcmpd1351] | 17.9 (active)
CCC(C)C(=O)O[C@@H]1C[C@@]2(C)[C@H](c3ccoc3)OC(=O)CC23OC2(C)OC34[C@H](OC(=O)C(C)C)[C@@]3(O)[C@@H](OC(=O)C5(C)OC5C)[C@@]5(C)C[C@]3(O)[C@@](C)([C@H]5CC(=O)OC)C14O2 (stereo not given in full) [euspeclibcmpd1627] | 0.307
COc1c2c(cc3c1OCO3)CC[N+](C)=C2 [euspeclibcmpd2418] | 0.209
CNCC(=O)c1ccc(O)c(O)c1 [euspeclibcmpd922] | -1.16
CCC1(CC)C(=O)NC(=O)NC1=O [euspeclibcmpd2126] | 0.302
COc1ccc2c3c([nH]c2c1)C(C)=NCC3 [euspeclibcmpd2276] | 66 (active)
CC1=NCCc2c1[nH]c1cc(O)ccc21 [euspeclibcmpd2357] | 7.71 (active)

SMILES | Srxn1-GFP intensity median modified Z-score
Cl[C@H]1[C@H](Cl)[C@@H](Cl)[C@@H](Cl)[C@H](Cl)[C@H]1Cl [euspeclibcmpd969] | 0.0503
CC1C(=O)O[C@@H]2O[C@]3(C)CC[C@H]4[C@H](C)CC[C@@H]1[C@@]24OO3 (stereo not given in full) [euspeclibcmpd1110] | 0.987
CC(=O)O[C@@H]1C2CC[C@@H]3C1(C[C@@H](O)[C@@]1(O)[C@@H](C[C@H](O)C1(C)C)[C@]3(C)O)C[C@@]2(C)O (stereo not given in full) [euspeclibcmpd2325] | -0.506
CC(C)(C#N)O[C@@H]1O[C@H](CO)[C@@H](O)[C@H](O)[C@H]1O [euspeclibcmpd1356] | 0.0487
CC1C[C@H](C)C[C@H]([C@H](O)CC2CC(=O)NC(=O)C2)C1=O (stereo not given in full) [euspeclibcmpd437] | -0.201
C=C[C@H]1C[N@]2CC[C@H]1C[C@@H]2[C@H](O)c1ccnc2ccccc12 [euspeclibcmpd2140] | 0.321
Cc1nc(=N)c(CNC(=O)N(CCCl)N=O)c[nH]1 [euspeclibcmpd1167] | -0.0324
N=C(N)NN [euspeclibcmpd930] | -0.0849
CC[C@H]1CN2CCc3cc(OC)c(OC)cc3C2C[C@@H]1CC1NCCc2cc(OC)c(OC)cc21 (stereo not given in full) [euspeclibcmpd109] | -1.21
CC(CO)NC(=O)C1=CC2c3cccc4[nH]cc(c34)CC2N(C)C1 (stereo not given) [euspeclibcmpd113] | 0.556
CC[C@@H](CO)NC(=O)C1=CC2c3cccc4c3c(cn4C)C[C@H]2N(C)C1 (stereo not given in full) [euspeclibcmpd522] | -0.363
CCC(CO)NC(=O)C1=CC2c3cccc4[nH]cc(c34)CC2N(C)C1 (stereo not given) [euspeclibcmpd1928] | -0.0083
CC(C)CC1C(=O)N2CCC[C@H]2[C@@]2(O)O[C@](NC(=O)C3=CC4c5cccc6[nH]c(Br)c(c56)CC4N(C)C3)(C(C)C)C(=O)N12 (stereo not given in full) [euspeclibcmpd39] | 23.2 (active)
CN1CC(C(=O)N[C@]2(C)O[C@@]3(O)[C@@H]4CCCN4C(=O)C(Cc4ccccc4)N3C2=O)C[C@@H]2c3cccc4[nH]cc(c34)C[C@H]21 (stereo not given in full) [euspeclibcmpd97] | -0.0377
CN1CC(C(=O)N[C@]2(C)O[C@@]3(O)C4CCCN4C(=O)C(Cc4ccccc4)N3C2=O)=CC2c3cccc4[nH]cc(c34)CC21 (stereo not given in full) [euspeclibcmpd823] | 113 (active)
CC(NC(C)(C)C)C(=O)c1cccc(Cl)c1 (stereo not given) [euspeclibcmpd657] | -0.376
CC(=O)Oc1ccc(/C=C/c2cc(OC(C)=O)cc(OC(C)=O)c2)cc1 [euspeclibcmpd1618] | 1.59
CC(=O)NC1CCSC1=O (stereo not given) [euspeclibcmpd1125] | 0.231
CCOP(=S)(OCC)Oc1cc(C)nc(C(C)C)n1 [euspeclibcmpd706] | -0.234
C=CCc1cc(OC)c2c(c1OC)OCO2 [euspeclibcmpd1480] | -0.404
N=c1cc[nH]cc1 [euspeclibcmpd895] | -0.471
Cc1cc(C(C#N)c2ccc(Cl)cc2)c(Cl)cc1NC(=O)c1cc(I)cc(I)c1O (stereo not given) [euspeclibcmpd694] | 9.76 (active)
